Source: PubChem (several laboratories)
Bcl-xL primary – Bcl-xL (human) inhibition. Q07817. GST-Bcl-xL / FITC-Bim BH3 peptide fluorescence polarization. inhibition, % at 10.9 µM. 320,000 compounds, 0.7% hits. AID 2129;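 active means inhibition above the mean of all tested compounds plus 3 SD, cutoff set per campaign, cut at about 30% in these data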;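 further: 0% = DMSO wells and 100% = unlabeled Bim-BH3 peptide competitor; inhibitors lower millipolarization by displacing the labeled peptide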
Target sequence (Q07817 whole entry, looked up): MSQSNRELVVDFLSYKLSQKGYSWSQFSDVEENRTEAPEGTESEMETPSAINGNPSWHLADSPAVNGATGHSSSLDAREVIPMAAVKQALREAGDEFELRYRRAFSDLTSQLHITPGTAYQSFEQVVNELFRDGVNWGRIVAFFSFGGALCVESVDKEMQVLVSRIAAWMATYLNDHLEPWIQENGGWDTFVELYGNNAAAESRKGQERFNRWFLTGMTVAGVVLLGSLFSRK
MCL1 BIM primary – inhibitors of human MCL1 binding to BIM-BH3 peptide. Q07820. GST-MCL1 / FITC-Bim-BH3 fluorescence polarization. inhibition, % at 10.9 µM. 320,000 compounds, 0.68% hits. AID 2057;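 active means inhibition above the mean inhibition of all tested compounds plus 3 SD, set per campaign, cut at about 40% in these data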;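 further: 0% = DMSO wells and 100% = unlabeled Bim-BH3 peptide control; higher means more loss of mP so more displacement of Bim peptide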
EBV gp42 block – blocks Epstein-Barr virus glycoprotein 42 binding. Q1HVG2. Fluorescence polarization binding assay, mP read-out. inhibition, % (tested at 21.74 µM). 220,000 compounds, 0.42% hits. AID 1085; in the data active means inhibition above about 50%
MEX-5 binding – C. elegans MEX-5 TCR-2 RNA binding activity; Q9XUB2; MEX-5/FITC-TCR2 RNA binding, fluorescence polarization; stronger effect = lower value; activity score (negative = inhibition of binding), % at 10 µM; 300,000 compounds, 0.38% hits; AID 1832;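 active means inhibition past about -25% in most replicates, and total fluorescence under double the plate's negative control median, limit read from the data; inconclusive means replicates evenly split on the limit, or fluorescence at least double controls; inactive means too little inhibition in most replicates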;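 further: 0% = DMSO and -100% = 5 µM competing unlabeled TCR2 RNA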
GLD-1 TGE inh – GLD-1-TGE RNA interaction inhibition (C. elegans) | Q17339 | purified GLD-1 + fluorescein TGE RNA, fluorescence polarization | inhibition, % at 5.96 µM | 320,000 compounds, 0.44% hits | AID 2280;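 active means percent inhibition above a per-plate cutoff, the plate mean of test compounds plus 3 SD, cut at about 30% in these data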;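 further: 0% = DMSO wells with GLD-1 and probe and 100% = wells lacking GLD-1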
Target sequence (Q17339 whole entry, looked up): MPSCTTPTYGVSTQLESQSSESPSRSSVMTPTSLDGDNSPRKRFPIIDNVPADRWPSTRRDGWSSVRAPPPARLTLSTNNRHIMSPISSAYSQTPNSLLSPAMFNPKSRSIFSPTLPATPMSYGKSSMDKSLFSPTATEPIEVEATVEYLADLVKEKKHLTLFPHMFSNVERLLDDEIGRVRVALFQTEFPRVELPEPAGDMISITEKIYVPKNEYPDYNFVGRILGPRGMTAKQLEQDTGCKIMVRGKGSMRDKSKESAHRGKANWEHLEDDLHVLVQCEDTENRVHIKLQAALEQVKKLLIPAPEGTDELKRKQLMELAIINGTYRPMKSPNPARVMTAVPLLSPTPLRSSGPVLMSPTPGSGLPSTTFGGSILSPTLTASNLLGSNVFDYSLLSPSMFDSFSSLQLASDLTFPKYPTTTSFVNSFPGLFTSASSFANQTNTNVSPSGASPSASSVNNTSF
Bcl-xL conf – Bcl-xL (human) inhibition, MCL1 counter-screen confirmation; shares compounds with MCL1 BIM primary; GST-Bcl-xL / FITC-Bim BH3 peptide FP binding; inhibition, % at 10.9 µM; 1,700 compounds, 54% hits;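 active means inhibition above a cutoff equal to the mean inhibition of all tested compounds plus 3 SD, cut at about 30% in these data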;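 further: 0% = DMSO wells and 100% = unlabeled Bim BH3 control peptide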
MCL1 inh confirm – MCL1-BIM-BH3 interaction inhibition, confirmation. 1,700 compounds, 61% hits. GST-MCL1 / FITC-Bim-BH3 fluorescence polarization. shares compounds with MCL1 BIM primary. inhibition, % at 10.9 µM;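 active means inhibition above the average of all tested compounds plus 3 SD, cut at about 40% in these data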;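 further: 0% = DMSO wells and 100% = unlabeled Bim-BH3 control peptide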
The depositor's hits bear a star; ? = inconclusive; · = not tested or not shown; + = active, no number; ! = repeats disagree. Hits are enriched below; roughly 1.3% of the tested compounds scored in any of these assays.

SMILES | Bcl-xL primary | MCL1 BIM primary | EBV gp42 block | MEX-5 binding | GLD-1 TGE inh | Bcl-xL conf | MCL1 inh confirm
COc1ccc(CC(=O)N(C)CC(=O)Nc2ccc(F)cc2)cc1S(=O)(=O)N1CCOCC1 | -2 | 0 | · | · | 4 | · | ·
COc1cc(/C=C2\CCc3c2nc2ccccc2c3C(=O)O)cc(OC)c1OC | 20 | 76* | -8 | -26* | 2 | 30 | 75*
O=C(NNC1=Nc2cccc3cccc1c23)c1ccc(Br)cc1 | 28 | 41* | 60* | -5 | 14 | 57* | 81*
O=[n+]1c2c(n([O-])c3cc(F)c(N4CCCC4)cc31)CCCC2 | 181* | + | 101* | ? | 145* | 173* | +
O=c1nc2s/c(=C\c3ccco3)c(=O)n2nc1Cc1ccc(F)cc1 | 13 | 53* | -4 | 0 | -4 | 27 | 68*
CCCCC1=CC2=CC(=O)C(C)(OC(=O)CCC(=O)OC)C(=O)C2=CO1 (centres undefined) | 42* | 62* | · | -27* | 54* | 16 | 51*
Cc1ccc(OCC(=O)NCCCNC(=O)c2ccccn2)cc1C | 0 | 3 | · | 2 | 11 | · | ·
COc1nc(C)cc(C)c1S(=O)(=O)c1ccccc1 | 1 | -7 | · | -1 | 0 | · | ·
COc1ccc(Nc2nc3ccccc3nc2-n2nc(C)cc2C)cc1 | -3 | 0 | 1 | -1 | 0 | · | ·
Nc1ccc2nc(-c3ccccc3)cnc2c1 | 99* | 119* | · | -13 | 81* | 121* | 142*
C/C(=N/NC(=O)c1cc2ccccc2cc1O)C1C(=O)c2ccccc2C1=O | 14 | 41* | -9 | 2 | 0 | 7 | 41*
CC(C)CN(C(=O)CCCSc1nc2ccccc2[nH]1)c1c(N)n(Cc2ccccc2)c(=O)[nH]c1=O | 12 | -4 | · | -11 | 22 | · | ·
CC(C)(C)OC(=O)NCCCCC1=CC2=CC(=O)C(C)(OC(=O)c3cnc4ccccc4n3)C(=O)C2=CO1 (centres undefined) | 59* | 58* | · | -28* | 89* | 39* | 52*
COc1cc(NC(=O)c2noc3c2CCC3)c(OC)cc1Cl | 11 | 50* | -1 | -2 | 5 | 15 | 53*
CC1(OC(=O)c2ccco2)C(=O)C=C2C=C(c3ccc(C#N)cc3)OC=C2C1=O (centres undefined) | 12 | 19 | · | -20 | 13 | · | ·
Nc1ccc(-c2c3ccc(=O)cc-3oc3cc(O)ccc23)c(C(=O)O)c1 | 86* | 78* | · | · | 16 | 77* | 76*
CCOC(=O)c1nn(-c2ccccc2)c(=O)c2c(N)scc12 | 4 | 9 | -16 | · | 7 | · | ·
Cc1[nH]c(C)c(S(=O)(=O)N2CCCCC2)c1C(=O)N1CCCCC1 | 6 | 3 | · | -2 | -2 | · | ·
CC(C)C[C@H]1C(=O)N2CCC[C@H]2[C@]2(O)O[C@](NC(=O)C3C=C4c5cccc6[nH]c(Br)c(c56)C[C@H]4N(C)C3)(C(C)C)C(=O)N12 (some centres undefined) | 100* | 115* | · | 2 | 92* | 16 | 19
COc1ccc(NC(=O)CN(C)C(=O)c2cccc(-n3cccc3)c2)cc1 | 9 | 48* | · | -1 | 1 | 4 | 27
Cn1c(O)c(N=NC(=O)CNC(=O)c2cccnc2)c2ccccc21 | 3 | 8 | · | -4 | 4 | · | ·
O=C1OC(/C(=C\Nc2ccc(F)cc2F)[N+](=O)[O-])c2ccccc21 (centres undefined) | 8 | 2 | -2 | -2 | 5 | · | ·
CC1(C)c2ccccc2N(CC(N)=O)C12C=Cc1ccccc1O2 (centres undefined) | 0 | -2 | -2 | -1 | -6 | · | ·
Nc1nnc(CC(=O)N/N=C/c2cc([N+](=O)[O-])cc(Br)c2O)s1 | 8 | 44* | 0 | ? | -1 | 16 | 43*
O=C(OCc1nc(-c2ccccc2Cl)no1)c1ccco1 | 0 | -6 | · | · | 3 | · | ·
SMILES | Bcl-xL primary | MCL1 BIM primary | EBV gp42 block | MEX-5 binding | GLD-1 TGE inh | Bcl-xL conf | MCL1 inh confirm
O=C(NCCCN1CCOCC1)C(=O)N/N=C/c1cccc2ccccc12 | -4 | -3 | -1 | 0 | 3 | · | ·
CC(=O)Nc1ccc(NC(=O)C(C)OC(=O)C2CCCCC2)cc1 (centres undefined) | 18 | 151* | · | · | 21 | 2 | 9
Cc1ccc([N+](=O)[O-])cc1-c1ccc(/C=C(\C#N)c2[nH]nc(N)c2C#N)o1 | 9 | 49* | 60* | · | 7 | 54* | 84*
CC(C)NC(=O)CN1C(=O)c2ccccc2S1(=O)=O | 5 | + | 3 | 0 | 6 | 6 | -3
O=C(Cn1cnc(S(=O)(=O)N2CCOCC2)c1)Nc1ccc(OC(F)(F)F)cc1 | -1 | 4 | · | 0 | -2 | · | ·
Cc1cc(-c2nnc(CCC(=O)NC(Cc3ccccc3)c3ccccc3)o2)no1 (centres undefined) | 4 | -2 | -12 | 1 | -6 | · | ·
Cc1ccc(S(=O)(=O)N2CCCCC2C(=O)N(C)c2ccccc2)cc1 (centres undefined) | -2 | -8 | · | -1 | -1 | · | ·
CNCCCOc1cccc(Oc2ccccc2)c1 | 3 | 46* | -20 | 0 | 3 | 5 | 2
COc1ccc(C2C=C(c3ccccc3)Nc3ncnn32)cc1 (centres undefined) | 18 | 18 | -2 | -9 | 7 | · | ·
Cc1nnc(SCc2cccc([N+](=O)[O-])c2)[nH]c1=O | 3 | 3 | -11 | 2 | 2 | · | ·
CCC(C)NC(=O)C1CCN(S(=O)(=O)c2ccc(OC)cc2)CC1 (centres undefined) | -5 | -12 | -11 | -2 | -3 | · | ·
NNc1nc2sc3c(c2c(=O)n1C1CCCCC1)CCN(Cc1ccccc1)C3 | 1 | 3 | 3 | -2 | -5 | · | ·
CCN(CC)c1ccc(N)cc1 | -4 | -13 | · | · | -9 | · | ·
COc1cccc(C(=O)NNC(=O)Cc2cccs2)c1 | 4 | 2 | -21 | 0 | -6 | · | ·
CCNc1ccc(C(=O)OCC(=O)Nc2cc(C)on2)cc1[N+](=O)[O-] | -6 | -14 | · | · | -5 | · | ·
COc1ccc(COC(=O)CCS(=O)(=O)c2ccc(C)cc2)cc1F | -4 | 0 | · | -1 | 2 | · | ·
N#CC(C#N)=Cc1c[nH]c(=O)c(C#N)c1Nc1ccccc1 | 56* | 55* | · | -17 | 26 | 46* | 56*
CCN(c1ccccc1)S(=O)(=O)c1ccc(OC)c(NC(=O)COc2ccc(C(C)=O)cc2)c1 | -3 | -1 | · | 3 | 6 | · | ·
CN(C)C=Nc1c(Br)cc(Br)c2nonc12 | 92* | 69* | 1 | ? | -7 | 90* | 115*
CCOc1ccc(CCNC(=O)COC(=O)c2ccc(Br)o2)cc1OCC | -5 | -7 | · | -2 | -3 | · | ·
